PREPL inhibitor – human PREPL enzyme inhibition | Q4J6C6 | recombinant PREPL, fluorescence polarization activity-based probe | inhibition, % at 5.96 µM | actives 0.68% (n = 320,000) | AID 2751; in the data active = inhibition above about 43%;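 also: 0% = enzyme with DMSO and 100% = wells lacking enzyme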
DNA FID counter – displaces DNA intercalator in HCV helicase counter-screen; DNA fluorescent intercalator displacement, fluorescence; inhibition, % at 7.9 µM; actives 0.17% (n = 290,000); AID 1845; in the data active = inhibition above about 37%;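 also: 0% = vehicle and 100% = reference compound; higher means more ethidium bromide displaced from hairpin DNA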
beta cell repl – MIN6 beta-cell proliferation induction | MIN6 cells proliferation, ATPlite luminescence, 48 h; cells starved in 0.2% serum; 100% = growth in 10% serum | proliferation, % at 10 µM | actives 0.29% (n = 330,000);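 active = compounds whose signal lies at least 3.5 SD above the mean of all wells on their plate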;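 also: 0% = DMSO-treated cells in low-serum medium and 100% = 10% serum control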
RAD52 anneal inh – inhibitors of human RAD52 DNA annealing; P43351; actives 0.46% (n = 360,000); AID 651710; inhibition, % at 18.7 µM; recombinant RAD52 DNA annealing, FRET fluorescence;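 active = every replicate showing at least 50% inhibition; inconclusive = mean inhibition at least 50% but not in every replicate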
UBC13 polyUb – human UBC13 polyubiquitination inhibition | UBC13 polyubiquitin chain formation, TR-FRET | inhibition, % at 20 µM | actives 0.47% (n = 330,000) | AID 485273; in the data active = inhibition above about 45%, passing the limit was not always enough; inconclusive = no clear call, values can overlap the other calls
Target sequence (P61088 whole entry, looked up): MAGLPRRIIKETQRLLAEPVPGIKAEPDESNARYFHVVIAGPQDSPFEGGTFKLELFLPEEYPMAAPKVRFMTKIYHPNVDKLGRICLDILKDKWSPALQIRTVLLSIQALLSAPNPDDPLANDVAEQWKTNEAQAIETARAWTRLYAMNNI
RAD54 branch – inhibitors of human RAD54 branch migration | Q92698 | RAD54 Holliday junction branch migration, FAM/BHQ fluorescence | inhibition, % at 10.4 µM | actives 0.14% (n = 360,000);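 active = mean normalized replicate activity at least 40 and at least half of replicates scoring 40 or more; inconclusive = only one of the two criteria met; inactive = mean below 40 and under half of replicates reaching 40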;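 also: 0% = median of neutral control wells and 100% = median of positive control wells; inhibitors cause a drop in the FAM fluorescence signal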
Casp3 counter – inhibits human caspase-3 in UBC13 counter-screen. shares compounds with UBC13 polyUb. Recombinant caspase-3, Caspase-Glo 3/7 luminescence, 60 min. inhibition, % at 20 µM. actives 4% (n = 1,400). AID 488856;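 active = mean inhibition across replicates above about 26%, limit read from the data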;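 also: plate controls were DMSO with caspase-3 for no effect and DMSO wells lacking enzyme for full effect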
Target sequence (P42574 whole entry, looked up): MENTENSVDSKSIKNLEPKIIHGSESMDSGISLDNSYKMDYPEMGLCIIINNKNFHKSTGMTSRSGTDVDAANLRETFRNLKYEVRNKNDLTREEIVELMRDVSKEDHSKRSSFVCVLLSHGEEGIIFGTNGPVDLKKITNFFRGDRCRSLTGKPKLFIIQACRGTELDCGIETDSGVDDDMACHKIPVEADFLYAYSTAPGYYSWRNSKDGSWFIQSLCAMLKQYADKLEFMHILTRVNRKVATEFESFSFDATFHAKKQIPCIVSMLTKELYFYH
UBC13 conf – human UBC13 polyubiquitin inhibition, confirmed. shares compounds with UBC13 polyUb. inhibition, % at 10 µM. AID 488859. UBC13 polyubiquitination, TR-FRET, biochemical. actives 68% (n = 1,400); in the data active = inhibition above about 45%; inconclusive = no clear call, values can overlap the other calls
The depositor's hits bear a star; ? = inconclusive; . = no result given. Rows were chosen to be rich in hits. Some 1.3% of all compounds tested hit in one or more screens of this group.

SMILES	PREPL inhibitor	DNA FID counter	beta cell repl	RAD52 anneal inh	UBC13 polyUb	RAD54 branch	Casp3 counter	UBC13 conf
Cn1c(SCC(=O)c2ccccc2)ncc(C(=O)Nc2ccccc2)c1=O	-2	.	1	-2	57*	4	95*	53*
Cc1noc(C)c1S(=O)(=O)N(C)C[C@@H]1OCCCC[C@@H](C)Oc2ccc(NC(=O)Cc3ccccc3)cc2C(=O)N([C@@H](C)CO)C[C@@H]1C	.	.	.	-3	.	.	.	.
C[C@H]1CN([C@@H](C)CO)C(=O)c2cc(C#CC3(O)CCCC3)cnc2O[C@@H]1CN(C)C(=O)CC1CC1	.	.	.	5	.	4	.	.
CC(=NCc1ccco1)c1c(C)[nH]n(-c2nc3ccccc3s2)c1=O	-8	2	-4	.	53*	.	78*	?
COCCNC(=S)N=Nc1c(O)[nH]c2ccc([N+](=O)[O-])cc12	-7	-1	1	-8	89*	-16	1	96*
CCN1CCN(CCNC(=O)c2ccc3c(c2)N(Cc2ccc(F)cc2)C(=O)/C(=C/c2ccccc2)S3)CC1	-18	31	-6	73*	65*	66*	2	92*
CCCCN(CC)CCNC(=O)c1cc2c(=O)n(C)c3ccccc3c2s1	-29	20	-6	19	70*	33	-4	80*
C#CCOCCOCCOCCNc1nc(N2CCN(C(=O)[C@H]([C@@H](C)CC)n3cc(CCCCN)nn3)CC2)nc(N2CCN(C(=O)[C@H]([C@@H](C)CC)n3cc(CCCN=C(N)N)nn3)CC2)n1	9	.	-1	44	53*	8	-2	48*
CCc1ccc(Nc2n[n+](-c3ccccc3)c(/C=C/c3ccccc3)s2)cc1	-5	-17	-8	.	70*	.	4	24
C[C@@H]1CN([C@H](C)CO)C(=O)c2cc(NC(=O)c3ccncc3)ccc2O[C@H]1CN(C)S(=O)(=O)c1ccc(Cl)cc1	.	.	.	-2	.	5	.	.
CCOC(=O)Cc1cc(=O)[nH]c(Nc2nc3ccccc3o2)n1	6	-5	-1	.	82*	10	45*	93*
C[C@H]1CN([C@@H](C)CO)C(=O)c2cc(C#CCc3ccccc3)cnc2O[C@H]1CN(C)Cc1ccc(C(=O)O)cc1	.	.	.	-6	.	1	.	.
C[C@@H]1CCCCO[C@H](CN(C)Cc2ccc3c(c2)OCO3)[C@@H](C)CN([C@@H](C)CO)C(=O)c2cc(NC(=O)Nc3ccccc3)ccc2O1	.	.	.	35	.	3	.	.
CCCN(CCC)c1nc2ccccc2n2c(C)nnc12	6	-16	-2	.	-9	-1	.	.
O=C(c1cccc(S(=O)(=O)N2CCCC2)c1)N1CCCC(C(F)(F)F)C1 (stereo not given)	-4	.	-1	-16	73*	31	-3	109*
COc1ccc(-c2csc(NC(C)c3nc4cc(C(=O)NCCCO)ccc4n3Cc3ccc(C)cc3)n2)cc1 (stereo not given)	-10	.	-8	-93	53*	9	-3	23
CCN1CCN(Cc2ccc(NC(=O)c3cc(NC(=O)c4cnn(-c5ccccc5)c4N)cc(OC)c3)cc2C(F)(F)F)CC1	4	.	-9	6	79*	-24	-4	50*
Cc1nc(/N=C(\N)NC(=O)c2ccccc2)nc2ccccc12	-10	-3	-3	-31	3	12	.	.
CCC(=NCc1ccco1)c1c(C(F)(F)F)[nH]n(-c2nc3ccccc3s2)c1=O	1	-5	-3	.	-6	4	.	.
Cn1c(=N)n(CC(=O)c2ccccc2)c2ccccc21	12	-6	-3	-15	-2	2	.	.
COc1ccc(C(=O)N/N=C/c2c[nH]c3ccccc23)cc1	1	-7	-3	-17	-9	-3	.	.
CCc1ccc(Nc2n[n+](-c3ccccc3)c(-c3cc(OC)c(OC)cc3Br)s2)cc1	-2	-30	-8	-14	52*	5	-5	12
Oc1ccc(C[C@@H]2CNCCN2CC2CCCCC2)cc1	-1	.	-2	-10	7	7	.	.
CN(C)C(=O)c1ccc(-c2ccc3c(c2)[C@H]2[C@H](CCN2C(=O)C2CCC2)[C@@H](CO)N3C)cc1	.	.	.	-4	.	3	.	.
O=C(C[C@@H]1C=C[C@H](NC(=O)c2ccccc2)[C@H](CO)O1)NCCc1ccncc1	.	.	.	1	.	2	.	.
SMILES	PREPL inhibitor	DNA FID counter	beta cell repl	RAD52 anneal inh	UBC13 polyUb	RAD54 branch	Casp3 counter	UBC13 conf
Cc1c(C(=O)N2CCN(c3ccccc3)CC2)sc2ncnc(N3CCC(C)CC3)c12	-101	-3	-2	.	-2	.	.	.
Cc1noc(/C=C/c2cccs2)c1S(=O)(=O)N1CCC(C(=O)NCCCN2CCC(C)CC2)CC1	16	20	0	13	49*	.	0	18
C/C(=N\NC(=O)CSCc1ccc([N+](=O)[O-])cc1)c1ccccc1	-4	0	2	-28	91*	.	3	109*
COCCn1c(SCC(N)=O)nc2c(c1=O)SC(C)C2 (stereo not given)	-2	-7	0	-7	49*	4	-4	-4
CCN1CCN(Cc2ccc(NC(=O)c3cc(NC(=O)c4cc(C)on4)cc(OC)c3)cc2C(F)(F)F)CC1	-18	42*	-9	20	52*	14	-3	26
O=C(COc1ccccc1[N+](=O)[O-])N/N=C/C=C/c1ccco1	8	-2	-5	.	-10	-2	.	.
COC(=O)c1ccccc1S(=O)(=O)N1CCC(C(=O)N2CCC2)CC1	21	.	-4	9	79*	.	0	64*
Cc1ccc(S(=O)(=O)NNC(=O)C(=O)NNc2ccccn2)cc1	-10	-11	-4	.	69*	-2	-1	81*
O=C(N[C@H]1CC[C@H](CCNC(=O)C2CCC2)O[C@H]1CO)c1ccncc1	.	.	.	1	.	-7	.	.
Oc1cc(NCc2ccc(F)cc2)cc2cccnc12	31	.	-4	-5	9	3	.	.
CC(C)c1ccc(S(=O)(=O)N2CCN(C(=O)c3cc([N+](=O)[O-])ccc3N3CCOCC3)CC2)cc1	15	-15	0	-15	-3	4	.	.
O=C(C[n+]1cc(-c2ccc(Cl)c(Cl)c2)n2c1CCC2)N1c2ccccc2Sc2ccccc21	17	12	0	.	45*	.	-4	39
CCOC(=O)c1ccc(NC(=O)c2nc[nH]c2C(=O)NC2CCN(C(=O)OC(C)(C)C)CC2)cc1	5	.	-8	-30	92*	6	-1	92*
C[C@H](CO)N1C[C@H](C)[C@H](CN(C)S(=O)(=O)c2cn(C)cn2)Oc2c(NC(=O)c3nc4ccccc4s3)cccc2C1=O	.	.	.	-7	.	-1	.	.
CCCCN1CCc2c1nc1ccc(Br)cc1c2N	37	7	-4	5	55*	26	1	?

Screening results as filed in PubChem BioAssay.
